Source: PubChem BioAssay
Shiga inhibitor: A qHTS for Small Molecule Inhibitors of Shiga Toxin. Vero cells, Shiga toxin protein synthesis inhibition reporter. inhibition, % at 38.7 µM. hit rate 9.2% among 290,000. AID 2315, 2010; in the data active = inhibition mostly above about 28%, no sharp cut-off; inactive = mostly below about 43%; note: 0% is about no effect
Vaccinia Venus: qHTS for Stage-Specific Inhibitors of Vaccinia Orthopoxvirus: Venus Reporter Primary qHTS; Vaccinia virus Venus reporter expression, fluorescence; Potency, µM (top dose mostly 36.5 µM), for the others: at the highest dose activity change, negative = inhibition, actives largely listed as inhibitors; hit rate 0.46% among 330,000; AID 720580, 2013; calls by dose curve; tested in A549 cells; note: potency is the fitted concentration of half-maximal effect; % is set by controls: 0 for no effect and ±100 for the full control effect; nearly all actives have a fitted effect of over 30% in size
VACV mCherry inh: qHTS for Stage-Specific Inhibitors of Vaccinia Orthopoxvirus: mCherry Reporter Primary qHTS. Vaccinia virus mCherry reporter infection, fluorescence. Potency, µM (top dose mostly 36.5 µM), without a hit: at the top dose activity change, negative = inhibition, usual class: inhibitors. hit rate 0.63% among 310,000; calls by dose curve; tested in A549 cells; note: potency is the fitted concentration of half-maximal effect; % is set by controls: 0 for no effect and ±100 for the full control effect; nearly all actives have a fitted effect of over 35% in size
Cycloheximide cs: Cycloheximide Counterscreen for Small Molecule Inhibitors of Shiga Toxin. cell reporter, cycloheximide protein synthesis inhibition counterscreen. max response, %. hit rate 12% among 300,000. AID 2314, 2010; in the data active = max response mostly above about 13%, no sharp cut-off; inactive = mostly below about 14%; note: read at 38.3 µM for the half of the compounds with a filed dose; 0% is about no effect
Marburg entry inh: qHTS for inhibitors of binding or entry into cells for Marburg Virus; Marburg virus pseudotyped entry inhibition, cell reporter; Potency, µM (highest dose often 37.8 µM), for inactives: top-dose activity change, negative = inhibition, hits mostly inhibitors; hit rate 1.8% among 300,000; AID 540276, 2011; calls by dose curve; tested in HEK293 cells; note: potency is the fitted concentration of half-maximal effect; % is set by controls: 0 for no effect and ±100 for the full control effect
Lassa entry inh: qHTS for Inhibitors of binding or entry into cells for Lassa Virus. Lassa virus pseudotype entry inhibition, cell reporter. Potency, µM (highest dose often 37.9 µM), without a hit: top-dose activity change, negative = inhibition, actives largely listed as inhibitors. hit rate 1.2% among 300,000; calls by dose curve; tested in HEK293 cells; note: potency is the fitted concentration of half-maximal effect; % is set by controls: 0 for no effect and ±100 for the full control effect; nearly all actives have a fitted effect of over 50% in size
Numbers without * were called inactive; i = inactive; ? = inconclusive; . = no result given; [ ] = another dose, or the depositor's remark. The entries come from a sample that favours hits as a whole.

SMILES	Shiga inhibitor	Vaccinia Venus	VACV mCherry inh	Cycloheximide cs	Marburg entry inh	Lassa entry inh
O=C(O)c1ccc(N/N=C/C=C/c2ccccc2[N+](=O)[O-])cc1	52*	-7%	i	45*	3%	?
N#Cc1nc(COc2ccc(Br)cc2)oc1N1CCN(Cc2ccccc2)CC1	33	-23%	-3%	-1	-9%	-11%
COCC(C)NC(=O)c1cc2c(ccc3ccccc32)oc1=O (stereo not given)	22*	.	.	24*	.	.
Cn1c(-c2ccccc2)c(/C=N/NC(=O)c2ccc(O)cc2)c2ccccc21	87*	.	.	34*	.	.
CCC(C)[C@H]1CNCCN1CCc1cc(C(F)(F)F)cc(C(F)(F)F)c1 (stereo not given in full)	.	16µM*	?	.	.	.
CCN1CCN(CC(=O)Nc2ccc3c(c2)OCCO3)C(=O)C1=O	7	-10%	-8%	-3	.	.
C=C(C(=O)O)c1ccc2ccccc2c1	.	-3%	12%	.	.	.
COc1ccc(C2=NN3C(C2)c2ccccc2OC32C(=O)N(C)c3ccccc32)cc1 (stereo not given)	109*	-8%	.	62*	?	?
CCCCOC(=O)Nc1nnc(/C=C/c2ccc(OC)cc2)s1	-7	-28%	-5%	-5	30%	-7%
O=C(c1cc(-c2cccc(Cl)c2)on1)N1CCCC1	71*	-14%	18%	18*	-2%[46.1 µM]	?
Cc1ccc2nc(CSc3nc(C)ccc3C#N)[nH]c2c1	21	.	.	17*	2.3µM*	1µM*
O=C(N/N=C/c1ccoc1)c1ccccc1O	32	.	.	29*	.	.
CCCn1c2ccccc2c2cnn(CC(=O)N3CCCC(C)C3)c(=O)c21 (stereo not given)	.	-15%	i	.	.	-4%[46.1 µM]
O=C(CSCc1c(F)cccc1Cl)NCc1ccco1	24	9%	i	26*	0%	?
O=C(CSc1nnc(-c2cccs2)o1)N1CCc2ccccc21	-18	.	.	1	0%	-3%
Cc1ncc2c(c1CNC(=O)/C=C/c1cccs1)CCN(C(=O)c1c(C)noc1C)C2	.	8%	-14%	.	.	.
CC(=NNC(=O)c1ccncc1)c1ccc2ccccc2c1O	.	33%	?	.	7.9µM*	5µM*
Cc1nn(CC(=O)NCCc2ccccc2)c(=O)c2cccn12	7	.	.	12	.	.
CCOc1cc(N2CCOCC2)c(OCC)cc1NC(=O)Cn1cnc2c(=O)n(C)c(=O)n(C)c21	-9	.	.	-4	.	.
COc1ccc(C(C)NC(=O)CN(c2cc(OC)ccc2OC)S(=O)(=O)c2ccccc2)cc1 (stereo not given)	.	1%	-5%	.	-16%[46.1 µM]	1%[46.1 µM]
Cc1ccccc1Cn1cc(NC(=O)c2cc(-c3ccco3)on2)cn1	61*	.	.	19	.	.
COC(=O)C1=CN(Cc2ccc(C)cc2)C=C(C(=O)OC)C1c1cc(OC)c(OC)c(OC)c1	-8	.	.	0	.	.
CN(C1=C(NC(=O)c2ccccc2)C(=O)c2ccccc2C1=O)C1CCS(=O)(=O)C1 (stereo not given)	75*	.	.	39*	?	?
COC(=O)c1cc(-c2ccccc2)n[nH]1	22	-10%	i	10	4%	10%
COc1ccc(NC(=O)CN2C(=O)CCc3cc(S(=O)(=O)N4CCOCC4)ccc32)cc1Cl	.	-30%	-27%	.	.	4%[46.1 µM]
SMILES	Shiga inhibitor	Vaccinia Venus	VACV mCherry inh	Cycloheximide cs	Marburg entry inh	Lassa entry inh
O=C(NCCC1CCCCN1S(=O)(=O)c1ccccc1)C(=O)NCc1ccccn1 (stereo not given)	.	-10%	-13%	.	-1%	19%
COc1cc(/C=N/Nc2nc(Nc3ccccc3)nc(-n3nc(C)cc3C)n2)cc(OC)c1OC	45*	?	?	18*	7.3µM*	16µM*
COc1ccccc1N1C(=O)C(Cl)=C(Nc2ccccc2O)C1=O	103*	16%	-15%	32*	-12%[46.1 µM]	-7%
O=C(Nc1ccc(F)cc1F)c1cccc(C(=O)Nc2ccc(F)cc2F)n1	-5	-19%	-5%	-1	8%	7%
O=C(Nc1ccc(N2CCCC2)cc1)c1cccc(Cl)c1Cl	71*	-21%	?	25*	-22%	4%
CC(=O)Nc1ccc(NC(=O)C2CCCCC2C(=O)O)cc1 (stereo not given)	14	-8%	-12%	8	2%	13%
